Experimental data from PubChem BioAssay AID1030 (National Center for Advancing Translational Sciences (NCATS), 2008).
Hit rate of the full screen: of about 220,000 compounds, about 16,000 (7.3%) were called active. Entries that show only a call come without a potency. Inconclusive results (about 25%) are left out. Many of the other results were omitted from the sample, so actives are more common in it than they were. Values without a mark were called inactive. Calls follow the shape of the dose curve; as a rule, active = well fitted inhibition curve with a large enough effect (not every such curve was filed as active); inconclusive = small, poorly fitted or top-dose-only effect, or another doubt; inactive = no such curve, though single readings can be large or run the other way.
Potency is read from the fitted curve at half-maximal effect.

These compounds were tested against Aldehyde dehydrogenase 1A1 (Homo sapiens) (UniProt P00352) (assay: qHTS Assay for Inhibitors of Aldehyde Dehydrogenase 1 (ALDH1A1)). Conditions: Purified ALDH1A1, NADH fluorescence, propionaldehyde substrate; series mostly up to 75.3 µM.
Sequence of Aldehyde dehydrogenase 1A1 (Homo sapiens) (P00352 whole entry, looked up): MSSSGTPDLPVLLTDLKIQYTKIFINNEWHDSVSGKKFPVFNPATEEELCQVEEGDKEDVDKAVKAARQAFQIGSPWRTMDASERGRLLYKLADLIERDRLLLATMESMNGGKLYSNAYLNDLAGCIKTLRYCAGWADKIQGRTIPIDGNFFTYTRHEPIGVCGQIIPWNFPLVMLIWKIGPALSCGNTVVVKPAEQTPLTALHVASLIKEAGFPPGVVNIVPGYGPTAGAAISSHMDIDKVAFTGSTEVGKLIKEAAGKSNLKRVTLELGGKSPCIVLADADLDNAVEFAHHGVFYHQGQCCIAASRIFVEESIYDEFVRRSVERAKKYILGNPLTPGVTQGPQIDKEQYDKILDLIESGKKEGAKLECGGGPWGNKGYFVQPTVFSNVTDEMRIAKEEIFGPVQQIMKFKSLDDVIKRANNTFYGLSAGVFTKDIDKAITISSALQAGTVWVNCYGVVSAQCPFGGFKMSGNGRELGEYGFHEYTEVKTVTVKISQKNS
`Cc1c(C(=O)Nc2cccc(Cl)c2)cn2c(nc3ccccc32)c1C#N` was tested, and the Potency was “inactive”.
For `N#Cc1ccc(-c2nc3cc(C#N)c(C#N)cc3nc2-c2ccccc2)cc1C#N`, the Potency was “inactive”.
`O=C(NC1CCC(O)CC1)c1ccc(S(=O)(=O)NCc2ccco2)cc1` (stereo not given) was tested, and the Potency was “inactive”.
In the case of `Cc1cnc(NC(=O)CSc2nnc(-c3ccccc3)n2Cc2ccccc2)s1`, the Potency is reported as “inactive”.
For `CSc1ccccc1NC(=O)CN(C)CC(=O)Nc1ccc(Cl)cc1[N+](=O)[O-]`, the Potency was “inactive”.
For `CCOC(=O)c1cc(-c2ccc(F)cc2)n(CC(=O)NCc2ccccn2)c1C`, the Potency was “inactive”.
`CCN(CC(=O)NC(=O)NCc1ccccc1)Cc1nc2ccccc2c(=O)[nH]1` was tested, and the Potency was “inactive”.
In the case of `CC1=C(C(=O)N(C)C)C(c2ccccc2OC(F)F)NC(=O)N1` (stereo not given), the Potency is reported as “inactive”.
`Cc1ccc(NN=Nc2nc3c([nH]2)c(=O)n(C)c(=O)n3C)cc1` was tested, and the Potency was 7.94 µM (active).
For `CSc1nc2ccccc2c(=O)n1Cc1ccc(F)cc1`, the Potency was “inactive”.
For `COc1ccc(OC)c(-n2nnnc2SCC(=O)Nc2cc(C)ccc2OC)c1`, the Potency was “inactive”.
`CSc1nnc(SCc2nc3sc(C(=O)O)c(C)c3c(=O)[nH]2)s1` was tested, and the Potency was 7.08 µM (active).
For `COc1ccc(/C(C)=N/Nc2cc(C(F)(F)F)ccc2Cl)c(OC)c1`, the Potency was “inactive”.
For `O=C(Nc1ccc(Cl)cc1)/C(=C1\CCCN1)[N+](=O)[O-]`, the Potency was “inactive”.
In the case of `O=C(Cc1ccc2c(c1)CCCC2)Nc1ccccc1Cl`, the Potency is reported as 12.6 µM (active).
In the case of `NC(=O)C1CCN(C(=O)COc2cccc3cccnc23)CC1`, the Potency is reported as “inactive”.
In the case of `O=[n+]1c2c(n([O-])c3cc(Br)ccc31)CCC2`, the Potency is reported as 31.6 µM (active).
With `CCn1c(-c2cccnc2Cl)nc2cc(C)c(C)cc21` the Potency was “inactive”.
`COc1ccc(S(=O)(=O)N2CCC(C(=O)OCC(=O)c3ccccc3)CC2)cc1[N+](=O)[O-]` was tested, and the Potency was “inactive”.
With `CCCC(=O)Nc1ccc2c(c1)nc1n2CCSC1` the Potency was 25.1 µM (active).
In the case of `Cc1ccc(NC(=O)C2(N3CCC3=O)CCCCC2)cc1`, the Potency is reported as “inactive”.
With `Fc1cccc(Cl)c1CSc1ccc(-c2ccco2)nn1` the Potency was 20 µM (active).
With `CCN(C(=O)CN1CCN(Cc2ccccc2)CC1)c1c(N)n(Cc2ccccc2)c(=O)[nH]c1=O` the Potency was “inactive”.
`CN(C)CCCN1C(=O)CSC1c1ccc([N+](=O)[O-])cc1` (stereo not given) was tested, and the Potency was “inactive”.
For `CCc1c(C)sc(NC(=O)/C=C/c2ccc3c(c2)OCO3)c1C(=O)OC`, the Potency was “inactive”.
For `Cc1ncc([N+](=O)[O-])n1CCOC(=O)c1ccc(Br)cc1`, the Potency was “inactive”.
With `CCc1ccc(/C=C2\SC(N3CCOCC3)=NC2=O)cc1` the Potency was “inactive”.
For `Cc1nn(Cc2ccc(Cl)cc2)c(Cl)c1/C=N/NC(=O)c1cccnc1`, the Potency was “inactive”.
For `COC(=O)c1ccc(-n2cnc3ccccc32)nc1`, the Potency was “inactive”.
`COc1ccc(OCC(=O)NNC(=O)c2cccc(C)c2)cc1` was tested, and the Potency was “inactive”.
`COC(=O)c1cc(NC(=O)CN2CCN(C(C)=O)CC2)cc(C(=O)OC)c1` was tested, and the Potency was “inactive”.
With `CSc1nc2sc3c(c2c(=O)[nH]1)CCc1ccccc1-3` the Potency was “inactive”.
For `COc1cccc(NC(=O)CN(C)C(C)C(=O)Nc2ccc(C#N)cc2)c1` (stereo not given), the Potency was “inactive”.
In the case of `O=C(COC(=O)c1ccc(Cl)nc1)NCc1cccs1`, the Potency is reported as 8.91 µM (active).
For `COc1ccc(C(=O)Nc2ccc(CN3CCOCC3)cc2)cc1`, the Potency was “inactive”.
`CCCn1c(SCC(N)=O)nnc1C(C)C` was tested, and the Potency was “inactive”.
In the case of `COc1ccc(-c2nc(CS(=O)CC(=O)N3CCc4ccccc4C3)c(C)o2)cc1` (stereo not given), the Potency is reported as 25.1 µM (active).
With `Cc1cc(NC(=O)CN2C(=O)NC(CCc3ccccc3)C2=O)no1` (stereo not given) the Potency was “inactive”.
`Cc1cc(CNCc2c(C(=O)N(C)Cc3ccccc3)nc3ccccn23)nn1C` was tested, and the Potency was “inactive”.
In the case of `Cc1ccc(CN(C)CC(=O)Nc2cccc([N+](=O)[O-])c2)o1`, the Potency is reported as “inactive”.
`CC(=O)Nc1ccc(S(=O)(=O)Oc2ccc(/C=N/N=C3/NC(=O)C(CC(=O)O)S3)cc2)cc1` (stereo not given) was tested, and the Potency was “inactive”.
`COC(=O)c1c(NC(=O)CN(c2ccc(C)c(C)c2)S(C)(=O)=O)sc2c1CCCC2` was tested, and the Potency was “inactive”.
With `CCOC(=O)CNc1nc(Cl)nc(Nc2ccccc2)n1` the Potency was “inactive”.
With `O=C(NNC(=S)Nc1ccc(Br)cc1Cl)c1ccco1` the Potency was 12.6 µM (active).
`CC(C)CCN1CCN(Cc2cn[nH]c2C2CCCCC2)CC1CCO` (stereo not given) was tested, and the Potency was “inactive”.
For `O=C(CCC(=O)Nc1ccccc1)N/N=C/c1ccccc1F`, the Potency was “inactive”.
For `Cc1ccc(C(=O)NCC(=O)O)s1`, the Potency was “inactive”.
`Cc1ccc(-n2c(C)cc(/C=N/Nc3ccc([N+](=O)[O-])cn3)c2C)c(C)c1` was tested, and the Potency was 3.55 µM (active).
For `O=C(/C=C/c1ccco1)Nc1ccc(Oc2ccccc2)cc1`, the Potency was “inactive”.
`Cc1cc(C(=O)CCl)c(C)n1CC1COc2ccccc2O1` (stereo not given) was tested, and the Potency was 0.251 µM (active).
For `O=C(COC(=O)c1ccccc1)Nc1cccc(S(=O)(=O)N2CCOCC2)c1`, the Potency was “inactive”.
For `COC(=O)C(NC(=O)c1ccc(OC)cc1)(Nc1ncc(S(=O)(=O)c2ccc([N+](=O)[O-])cc2)s1)C(F)(F)F` (stereo not given), the Potency was “inactive”.
With `CC(=C/c1ccccc1)/C=N/NC(=O)c1cc(C)oc1C` the Potency was “inactive”.
In the case of `CCOC(=O)CN(C)Cc1c[nH]c2ccccc12`, the Potency is reported as 22.4 µM (active).
`Cc1occc1C(=O)N1CCCc2ccccc21` was tested, and the Potency was 31.6 µM (active).
For `CC(C)C(O)C1CCN(Cc2nc(Cc3ccccc3Cl)no2)CC1` (stereo not given), the Potency was “inactive”.
With `COc1cc(/C=N/NC(=S)Nc2cccnc2)cc(OC)c1O` the Potency was “inactive”.
With `COc1ccc(C(=O)Nc2ccc(S(=O)(=O)NC(C)C)cc2)cc1` the Potency was “inactive”.
With `CC(Cc1cccs1)NC(=O)c1cccc(Cl)c1` (stereo not given) the Potency was “inactive”.
In the case of `Cn1nnnc1SCC(=O)Nc1nc2ccccc2s1`, the Potency is reported as “inactive”.
In the case of `COCCNC(=O)C(OC(=O)c1cccs1)c1ccc(F)cc1` (stereo not given), the Potency is reported as “inactive”.
`CNC(=O)NC(=O)CSc1nnc(-c2ccc(F)cc2)n1CC1CCCO1` (stereo not given) was tested, and the Potency was “inactive”.
With `COc1cc(CN2CC(C)CC(C)C2)cc([N+](=O)[O-])c1O` (stereo not given) the Potency was “inactive”.
With `CCOC(=O)c1c(N=CN(C)C)c(C#N)c2n1CCCC2` the Potency was “inactive”.
For `CCN1C(=O)N[C@@H](CCc2ccccc2)C(C(=O)OC)=C1C`, the activity, negative = inhibition was 5.7% [at 13.5 µM].
For `OCCC1CN(Cc2ccc(Oc3ncccn3)cc2)CCN1CCc1ccccc1` (stereo not given), the Potency was “inactive”.
For `Cc1cccc(N2CCN(c3ccc(C(N)=O)cc3[N+](=O)[O-])CC2)c1C`, the Potency was “inactive”.
With `Cn1nccc1NC(=O)CC(CC(=O)O)c1ccccc1` (stereo not given) the Potency was “inactive”.
In the case of `Cc1noc(/C=C/c2ccco2)c1S(=O)(=O)N1CCC(C(=O)Nc2ccc(Cl)cn2)CC1`, the Potency is reported as 15.8 µM (active).
`CCOc1cnc(C(=O)NNC(=O)c2ccccc2Br)o1` was tested, and the Potency was “inactive”.
